VP16 counter: inhibits Gal4-VP16 luciferase reporter, ROR gamma counter-screen. Drosophila S2 Gal4-VP16 UAS-luciferase, luminescence, 20 h. Potency, µM (highest dose often 53.6 µM), without a hit: at the top dose activity, negative = inhibition, usual class: inhibitors. 310,000 tested, 3.5% active. AID 2546;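 further: Gal4-VP16 expression switched on by copper sulfate through the metallothionein promoter; potency means the concentration at half of the fitted maximal effect; on the % scale 0 is the no-effect control and ±100 the full control effect; nearly all actives have a fitted effect of over 50% in size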
RORg inh: blocks mouse ROR gamma transcriptional activity; AID 2551; Potency, µM (top dose mostly 53.6 µM), for the others: at the top dose activity change, negative = inhibition, hits mostly inhibitors; Drosophila S2 Gal4-RORgamma UAS-luciferase reporter, 20 h; 310,000 tested, 5.4% active; further: potency means the concentration at half of the fitted maximal effect; on the % scale 0 is the no-effect control and ±100 the full control effect; nearly all actives have a fitted effect of over 60% in size
Target sequence (P51450 whole entry, looked up, the tested form may be a part): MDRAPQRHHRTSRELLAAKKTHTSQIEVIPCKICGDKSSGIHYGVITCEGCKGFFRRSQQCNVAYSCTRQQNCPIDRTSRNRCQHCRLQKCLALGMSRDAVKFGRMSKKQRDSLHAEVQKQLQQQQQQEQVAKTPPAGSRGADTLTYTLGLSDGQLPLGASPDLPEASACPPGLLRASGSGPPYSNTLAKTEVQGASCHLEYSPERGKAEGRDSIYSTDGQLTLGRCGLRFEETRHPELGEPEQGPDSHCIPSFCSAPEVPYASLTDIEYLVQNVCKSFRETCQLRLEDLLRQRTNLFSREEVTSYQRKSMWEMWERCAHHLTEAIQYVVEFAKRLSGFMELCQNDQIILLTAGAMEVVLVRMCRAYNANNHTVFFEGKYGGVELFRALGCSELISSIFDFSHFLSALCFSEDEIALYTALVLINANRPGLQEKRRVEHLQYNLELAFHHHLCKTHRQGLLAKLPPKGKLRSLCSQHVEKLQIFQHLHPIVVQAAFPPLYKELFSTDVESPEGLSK
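A Gal4/UAS one-hybrid system in insect cells: metallothionein-promoter Gal4–ROR gamma fusion plus Photinus luciferase reporter. Copper sulfate 700 uM final, 20 hr ambient incubation, luminescent detection after 10 min with reagent.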
MBNL1-CUG inh: inhibitors of human MBNL1 binding to CUG repeat RNA | Potency, µM (highest dose often 57.5 µM), inactives show at the highest dose activity change, negative = inhibition, most hits filed as inhibitors | TR-FRET MBNL1-His/biotin-(CUG)12 binding, 665/545 ratio | 280,000 tested, 0.036% active | AID 2675; active means well fitted inhibition curve with a large enough effect in the signal ratio, with a control signal flat, not every such curve was filed as active; inconclusive means small, poorly fitted or top-dose-only effect, or effect the other way, or a change in a side signal; inactive means no such curve, though single readings can be large or run the other way; the % refers to the signal ratio; further: potency means the concentration at half of the fitted maximal effect; on the % scale 0 is the no-effect control and ±100 the full control effect
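TR-FRET between His-tagged MBNL1 and biotin-(CUG)12 RNA, detected with Tb anti-His antibody (0.055 ng/ul) and streptavidin-XL665 (5 nM), 60 min at room temperature. Compounds titrated 92 nM to 58 uM; 665/545 nm ratio normalized to buffer and complex controls.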
CBFb RUNX1 block: inhibitors of human CBF-beta and RUNX1 interaction; Potency, µM (titrated, usually from 59.8 µM), inactives show top-dose activity, negative = inhibition, usual class: inhibitors; 230,000 tested, under 10 active; AID 1477; AlphaScreen CBFb-His/RUNX1-biotin binding, biochemical; further: % of control where 0% means no effect
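CBFb-His/RUNX1-biotin, 30 nM each, preincubated 20 min RT; compound 15 min RT; Ni + streptavidin beads 50 ng each, 90 min RT; AlphaScreen read.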
CtBP-E1A inh: CtBP/E1A binding inhibition. 340,000 tested, 0.49% active. AID 651724. activity change, % (concentration not given with the values). AlphaScreen GST-E1A/His-CtBP binding, 1536-well; stronger effect = lower value; in the data active means activity change below about -65%; inconclusive means mostly about -30% to -63%; further: on the % scale 0 is the no-effect control and ±100 the full control effect
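GST-E1A and His-tagged CtBP (125 nM each as 5X stock) were preincubated with pin-transferred compound for 2 h at 37 °C in the dark, then glutathione donor and nickel acceptor beads were added for 1 h before AlphaScreen reading.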
Six1-Eya2 blk: Six1/Eya2 interaction inhibition | activity change, % (test concentration not listed) | Q15475+O00167 | AlphaScreen GST-Six1/His-Eya2 binding, biochemical; stronger effect = lower value | AID 651725 | 360,000 tested, 0.56% active; in the data active means activity change below about -65%; inconclusive means mostly about -30% to -63%; further: on the % scale 0 is the no-effect control and ±100 the full control effect
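AlphaScreen luminescence read after one hour at 37 °C in darkness. Pin-transferred compounds met GST-Six1 and His-Eya2 protein (5X stock 250 nM/500 nM) plus glutathione donor and Ni-chelate acceptor beads (5X, 50 ug/mL).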
* marks the source's active call; other numbers are inactive results; ? = inconclusive; nt = not tested or not shown; ! = not confirmed by another sample; [ ] = another dose, or the depositor's remark. Most compounds without a hit are left out; they make up all but 5.5% or so of the library. Unless noted, the call rests on the fitted dose curve; in most records, active means well fitted curve in the direction sought with a large enough effect; inconclusive means small, poorly fitted or top-dose-only effect, or another doubt; inactive means no such curve, though single readings can be large; an effect the other way counts as inactive or inconclusive.

SMILES | VP16 counter | RORg inh | MBNL1-CUG inh | CBFb RUNX1 block | CtBP-E1A inh | Six1-Eya2 blk
O=C(Nc1ccc(N2CCCC2)cc1)c1cccc(Cl)c1 | -18% | ? | -1% | nt | 0 | -20
COc1nc(N(C)S(=O)(=O)c2ccc(C)cc2)nc(C)c1Br | -11% | 41% | -1% | nt | nt | 8
Cc1cc2ccccc2n1CCNC(=O)C(C)Oc1ccccc1 (configuration not stated) | ? | 7.1µM* | -1% | 21% | -18 | -15
COc1ccc(-c2n[nH]c(=S)n2/N=C/C=C\c2ccccc2OC)cc1 | ? | 3.5µM* | -12% | 4% | 2 | -1
Cc1cccc(OCC(=O)NCC(=O)N/N=C/c2ccc(O)cc2O)c1 | -13% | ? | -11% | -13% | nt | -85*
COc1cccc(CN2CC(C(=O)N3CCN(c4ccc(Cl)cc4)CC3)CCC2=O)c1 (configuration not stated) | 7% | -2% | -1% | nt | 6 | -7
O=C(Nc1nc2ccccc2[nH]1)c1cccc(S(=O)(=O)N2CCOCC2)c1 | ? | 8.9µM* | nt | 6% | ? | ?
CCn1c(C)nc2cc(C(=O)N/N=C/c3cccc(OC)c3O)ccc21 | 0.71µM* | 0.32µM* | ? | 3% | -93* | -80*
CCOc1cc(NC(=S)Nc2cccc(OC)c2)c(OCC)cc1NC(=O)C(C)C | ? | 8.9µM* | -2% | -11% | -8 | -13
COc1cccc(/C=N/N=C(\N)c2nonc2N)c1O | 0.63µM* | 0.1µM* | 3% | -6% | nt | 4
COc1cc(C)c(NC(=S)Nc2ccc(C)c(Cl)c2)cc1OC | ? | 11µM* | 3% | -2% | -6 | -7
COc1ccc(Cl)cc1C(=O)Nc1nc2ccccc2[nH]1 | 6.3µM* | 2.2µM* | ? | nt | -23 | -10
COc1ccc(C(=O)NC(=S)NCc2cccnc2)cc1OC | -4% | -12% | -7% | 1% | 1 | 5
CCC1=NN2C(=N)/C(=C\c3cccn3-c3ccc(C)c(C)c3)C(=O)N=C2S1 | -9% | 28µM* | ? | -8% | -1 | -11
COc1ccc(C(=O)CC(=O)C(=O)Nc2cc(OC)ccc2OC)cc1 | 0% | ? | -1% | nt | 0 | 1
N#Cc1ccccc1NC(=O)CN(Cc1ccccc1)Cc1ccccc1 | 15% | 4% | 0% | nt | -1 | 3
O=C(NCc1ccccc1)C(c1ccc(F)cc1)N(C(=O)c1csnn1)c1ccccc1 (configuration not stated) | 5% | 26% | -5% | nt | -19 | 12
Nc1sc(-c2ccccc2)cc1-c1n[nH]c(=S)n1C1CCCCC1 | ? | 2.2µM* | 7% | -1% | -6 | -12
COCCN(CCOC)S(=O)(=O)c1ccc(C(=O)Nc2nnc(C3CC3)o2)cc1 | 3.5µM* | 4.5µM* | -2% | 0% | -22 | -30
CCOc1ccc(-n2ccnc2SCC(=O)Nc2nnc(CC)s2)cc1 | 4% | 10µM* | -9% | -4% | -9 | 4
COc1ccccc1NC(=O)COC(=O)c1ccccc1C(=O)N1CCN(c2ccccc2)CC1 | -12% | 29% | -17% | 11% | -1 | -1
CCOC(=O)C1=C(C)NC(=S)NC1C (configuration not stated) | -3% | ? | -5% | 9% | 3 | 7
CCC(=O)NC(=S)Nc1ccc(Cl)cn1 | ? | 2.8µM* | -3% | 2% | 0 | -3
CN(C)c1ccc(/C=N/NC(=O)c2cc(=O)[nH]c3ccccc23)cc1 | 1% | 0% | nt | 8% | nt | -8
COc1ccc(-c2nn(-c3ccccc3)cc2CO)cc1 | ? | ? | -4% | 2% | 4 | -7
SMILES | VP16 counter | RORg inh | MBNL1-CUG inh | CBFb RUNX1 block | CtBP-E1A inh | Six1-Eya2 blk
Cc1oc(-c2ccc3c(c2)OCCO3)cc1C(=O)NCC(=O)O | ? | 7.1µM* | 1% | 21% | 0 | -5
O=C(Nc1ncc(Cc2ccccc2)s1)c1cccs1 | ? | 0%[10 µM] | 1% | 1% | 7 | -6
Cc1ccc(C)c(N2CCN(C(=O)CCCN3C(=S)NC(C)(C)CC3C)CC2)c1 (configuration not stated) | 4.5µM* | 5.6µM* | nt | -12% | 2 | -27
S=C(Nc1ccccc1)N1N=CCC1c1ccccc1 (configuration not stated) | 7.9µM* | ? | -2% | 2% | 6 | 1
CCOC(=O)C1CCN(S(=O)(=O)c2cc(C(=O)N3CCCCC3)ccc2OC)CC1 | 0% | -9% | 1% | nt | 6 | 0
CCOC(=O)c1nnsc1Nc1ccc(C)c(C)c1 | -19%[10 µM] | 0.71µM* | -2% | 9% | 14 | 7
COc1cc(NC(=O)Cn2nc(C(F)(F)F)c(Br)c2C)cc([N+](=O)[O-])c1 | 18µM* | ? | nt | 4% | 1 | -2
NC(c1csc(Nc2nncc3ccccc23)n1)c1ccccc1Cl (configuration not stated) | nt | nt | nt | nt | -3 | -2
O=C1C=C(N2CCOCC2)c2ccccc2C1=O | 3.2µM* | 4µM* | ? | nt | -24 | ?
O=C(COC(=O)c1cc(-c2cccc(Br)c2)nc2ccccc12)NCC1CCCO1 (configuration not stated) | -3% | 36% | 32% | 6% | -15 | 0
CCN(Cc1ccncc1)C(=O)CC1C(=O)NCCN1Cc1ccc(F)c(F)c1 (configuration not stated) | -5% | -4% | 0% | 11% | 12 | 14
Cc1cc(C)cc(C(O)c2ncc(-c3cccc(F)c3)[nH]2)c1 (configuration not stated) | nt | nt | nt | nt | -13 | -12
CCOC(=O)C1=NOC2COC3(CCN(c4ncccn4)CC3)OCC12 (configuration not stated) | 12% | 16% | -5% | 7% | -2 | -2
Cc1cccc(-c2noc(-c3cc4ccccc4oc3=O)n2)c1 | ? | 0.89µM* | 11% | -4% | -1 | 3
Cn1nc(C(=O)OCC(=O)c2ccc(Cl)cc2)c2ccccc2c1=O | nt | nt | nt | nt | -1 | 10
Cc1c(Cl)cccc1NC(=O)CC(Cc1ccccc1)C(=O)O (configuration not stated) | 3% | 3% | -5% | nt | 3 | 5
c1cc(Nc2cccc3nccnc23)c2nccnc2c1 | 1.1µM* | 0.28µM* | ? | -9% | -1 | -14
Cc1ccccc1NC(=O)C(C)Sc1nnc(CN2CCCC2)n1Cc1ccccc1 (configuration not stated) | nt | nt | nt | nt | 2 | -4
CCCC1CC(C(=O)N[C@H](C(C)O)C2OC(SC)[C@@H](O)C(O)C2O)N(C)C1 (some centres not stated) | 13% | 7% | nt | -1% | nt | nt
FC(F)(F)c1cccc(NC(=S)NCc2ccccc2)c1 | 13µM* | 4.5µM* | -2% | 6% | 19 | 9
C=C[C@@H]1c2cccc(C)c2N(S(=O)(=O)c2ccc(C)cc2)[C@H](c2ccc(OC(C)=O)cc2)C1(C#N)C#N | nt | nt | nt | nt | nt | -9
